Only some compounds are listed: those with a hit (about 1.7% of all), similar ones and a draw of the others.
Imprint erasure = qHTS Assay for Compounds that Induce Erasure of Genomic Imprints; Potency, µM (top dose mostly 60.7 µM), hits mostly activators; mouse ES Peg3-LacZ reporter, beta-gal luminescence, 40 h; 110,000 tested, 0.02% active
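Readout: BetaGlo luminescence (5 min, room temp) for LacZ from the normally silent maternal Peg3 allele in female Peg3LacZ-Neo ES cells. Cells 300/well, 40 h, 37C, 5% CO2. Data normalized per plate to negative controls.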
IkB signaling = IkB Signaling; ABC-DLBCL IkBa-CBG/CBR dual luciferase ratio, 4 h; response scale: scaled: untreated 0%, proteasome inhibitor 100%; Potency, µM (top dose mostly 57.1 µM); 110,000 tested, 0.04% active; active = well fitted curve in the direction sought with a large enough effect in the signal ratio, not every such curve was filed as active; inconclusive = small, poorly fitted or top-dose-only effect, or a change in a side signal; the % refers to the signal ratio;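 also: the direction sought is a rising ratio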
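In this assay, an IκBα–CBG68 fusion accumulates when IKK-driven degradation is blocked; native CBR normalizes for cell number. OCI-Ly3 cells were treated 4 h with compound and doxycycline, then green and red light read after Chroma-Glo addition.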
p53ts 39C tox = qHTS Screen for Compounds that Selectively Target Cancer Cells with p53 Mutations: Cytotoxicity of p53ts Cells at the Nonpermissive Temperature | Potency, µM (top dose mostly 46.1 µM), most hits filed as cytotoxic | H1299-p53A138V viability at 39C, ATP luminescence, 24 h | 130,000 tested, 1.5% active; also: nearly all actives have a fitted effect of over 55% in size
p53ts 32C kill = qHTS Screen for Compounds that Selectively Target Cancer Cells with p53 Mutations: Cytotoxicity of p53ts Cells at the Permissive Temperature; 130,000 tested, 0.93% active; H1299-p53A138V at 32C, ATP luminescence viability, 24 h; Potency, µM (titrated, usually from 46.1 µM), most hits filed as cytotoxic; also: nearly all actives have a fitted effect of over 55% in size
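Cells: H1299 p53ts (A138V), 600/well, pre-incubated 16–30 h at 37C. Cpd up to 46 uM, 24 h, 32C. Readout: ATPlite luminescence, 20 min RT. Normalization: DMSO vs tamoxifen 100 uM. AC50 by Hill equation.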
Numbers stand for hits; i = inactive; ? = inconclusive; nt = no result shown; ! = repeats disagree; [ ] = another dose, or the depositor's remark. Unless noted, calls follow the shape of the dose curve; as a rule, active = well fitted curve in the direction sought with a large enough effect; inconclusive = small, poorly fitted or top-dose-only effect, or another doubt; inactive = no such curve, though single readings can be large; an effect the other way counts as inactive or inconclusive.

SMILES	Imprint erasure	IkB signaling	p53ts 39C tox	p53ts 32C kill
C(=C\c1ccccc1)/CN1CCN(c2ncnc3c2oc2ccccc23)CC1	i	?	13µM	10µM
Cc1ccc(C)c(N2CCN(CCCNC(=O)c3cnn(-c4ccccc4Cl)c3C3CCN(C(=O)OC(C)(C)C)CC3)CC2)c1	i[10.9 µM]	?	16µM	i
CN[C@@H]1[C@H](O)[C@H](NC)[C@@H]2O[C@]3(O)C(=O)C[C@@H](C)O[C@H]3O[C@@H]2[C@H]1O	nt	i[11.4 µM]	nt	nt
c1ccc(-c2noc(COc3ccc4c(c3)OCO4)n2)cc1	i	i	i	i
CCc1cccc(NC(=O)C2CCCN2S(=O)(=O)c2ccc3nc(-c4ccccc4)[nH]c3c2)c1 (configuration not stated)	i[10.9 µM]	i	i	i
O=C1c2ccccc2C(=O)C1c1ccncc1	i	i	3.2µM	3.2µM
Cc1ccc2c(c1)C(=O)C1(O)CCN(c3ccccc3)C1=N2 (configuration not stated)	i	nt	nt	nt
CC(C)(C)C(=O)Nc1ccc(-c2nc3ccccc3s2)cc1	i[10.9 µM]	i	0.316µM	0.316µM
COc1cccc(Cn2c(=O)c(-c3cccc(Cl)c3)nc3cncnc32)c1	nt	i[11.4 µM]	i	i
CN1CCc2c(cc(O)c(O)c2Cl)[C@H](c2cccc(Cl)c2)C1	nt	i	i	i
COc1ccc(Oc2ncc3nc(-c4ccc(F)cc4)c(=O)n(CCC#N)c3n2)cc1	i	i[11.4 µM]	i	i
O=c1cc(-c2ccccc2O)oc2c(O)c(O)ccc12	i	i[11.4 µM]	i	i
COc1ccccc1OCCSc1nc(-c2ccc(C(C)(C)C)cc2)nc2cc(=O)[nH]n12	i[10.9 µM]	?	i	i
Cc1cc(C)c(Cn2c(C(O)c3ccccc3)nc3ccccc32)c(C)c1 (configuration not stated)	i[10.9 µM]	?	3.2µM	i
O=c1cc(-c2ccccc2O)oc2ccc3ccccc3c12	i	i[11.4 µM]	2µM	2.5µM
Cc1ccc(NC(=O)c2cc3ccccn3n2)cc1F	i[10.9 µM]	i	?	13µM
CC1CCN(c2nc(-c3ccc(C(C)(C)C)cc3)nc3ccccc23)CC1	i[10.9 µM]	i	10µM	16µM
CCN(CC)c1ccc2c(c1)oc(=O)c1c(Cl)cc(=O)oc12	i	?	12.6µM	12.6µM
Cc1ccc(-n2nc(C)c(C(=O)NCCCN3CCN(c4ccccc4F)CC3)c2-n2cccc2)cc1	i[10.9 µM]	?	13µM	i
CSc1ccc2c(c1)[C@H](N1CCN(C)CC1)Cc1ccccc1S2	i	?	32µM	25µM!
CC(C)c1ccc(NC(=O)c2ccc3c(c2)CCN3S(=O)(=O)c2ccccc2)cc1	i[10.9 µM]	i	i	i
N#Cc1cnc(Nc2nc3ccccc3o2)nc1-c1ccccc1	i	i	i	i
COc1ccc(CC(=O)NCCc2csc(-c3ccc(C(F)(F)F)cc3)n2)cc1	i[10.9 µM]	i	i	i
c1ccc(-c2ccc(-c3ccccn3)nn2)nc1	i	?	10µM	12.6µM
CCC(=O)NCCc1nc2cc(NC(=O)c3cccc(Br)c3)ccc2n1C	i[10.9 µM]	i	10µM	13µM
SMILES	Imprint erasure	IkB signaling	p53ts 39C tox	p53ts 32C kill
CCCCN(C)c1ncnc2c1cnn2-c1cccc(Cl)c1	i[10.9 µM]	i	16µM	?
CCc1ccc(C(=O)c2cn(CC(=O)Nc3ccc4c(c3)OCO4)c3ccc(Cl)cc3c2=O)cc1	i[10.9 µM]	i	12.6µM	i
Cc1ccc(C)c(N2CCN(CCCNC(=O)c3cnn(-c4ccc(F)cc4)c3C3CCN(C(=O)OC(C)(C)C)CC3)CC2)c1	i[10.9 µM]	?	25µM	?
CCNC(=O)c1c(NC(=O)c2nc(S(=O)(=O)CC)ncc2Cl)sc2c1CCCC2	i[10.9 µM]	?	3.2µM	?
CCOc1ccc(C(=O)c2cn(CC(=O)Nc3ccc(C)c(Cl)c3)c3ccc(OCC)cc3c2=O)cc1	i[10.9 µM]	?	i	i
Clc1ccc(-c2nnn3c2nc(NCc2ccc4c(c2)OCO4)c2ccccc23)cc1	i[10.9 µM]	?	i	i
CCCCN(CC)S(=O)(=O)c1ccc(C(=O)Nc2nnc(CSC)o2)cc1	i	i	25µM	i
Cc1ccc(NC(=O)c2ccc(NC(=O)N3CCSc4ncccc43)cc2)cc1Cl	i[10.9 µM]	?	?	?
COc1ccccc1CNc1cc(-c2ccccc2C)ncn1	i	i[11.4 µM]	i	?
COc1cccc(NC(=O)Cn2c(SCC(=O)N3CCOCC3)nc3ccccc32)c1	i	i	i	i
Nc1nc2c(s1)CCc1c-2cnn1-c1ccccc1	i	?	10µM	13µM
C/C(CCN1CCCc2nc(C)c(C)cc21)=N\O[C@@H](C)c1cn([C@H](CO)Cc2ccccc2)nn1	nt	nt	i[9.22 µM]	i[9.22 µM]

Screens (PubChem BioAssay)
